Measurements from PubChem BioAssay (NCI).
Values joined by “and” are separate entries in the source; they are usually repeats but may differ in a detail not shown here. Identical values can stand only once. The panel holds about 83,000 compounds, 20% with a hit somewhere; the sample as a whole holds those more often.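 Values shown are percent growth following 48 h exposure of cells in 96-well plates to a single concentration of compound; below 10 was considered active.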 Active and inactive are the calls of the source.

Key:
Test in all cases: NCI-60 one-dose screen, 48 h (100 = growth as untreated, 0 = no growth, -100 = all killed)
Settings in all cases: 10 µM
T-47D breast = system: T-47D breast
BT-549 breast = system: BT-549 breast
MDA-MB-435 melanoma = system: MDA-MB-435 melanoma
SW-620 colon = system: SW-620 colon
MCF7 breast = system: MCF7 breast
HCT-116 colon = system: HCT-116 colon
HCC-2998 colon = system: HCC-2998 colon
KM12 colon = system: KM12 colon
MDA-MB-468 breast = system: MDA-MB-468 breast

Measured: growth

CS(=O)(=O)Nc1ccc(-c2ccc3c(c2)ncn3-c2ccc(NC(=O)Nc3ccc(Br)cc3)cc2)cc1
active: T-47D breast -8.48% | BT-549 breast -36.5% | MDA-MB-435 melanoma -18% | SW-620 colon 1.27% | MCF7 breast -35.1% | HCT-116 colon 2.46% | KM12 colon 2.79% | MDA-MB-468 breast -10.7%
inactive: HCC-2998 colon 18%

COc1ccccc1[C@H]1C(C(=O)c2ccc(O)cc2)C2(N[C@@H]1c1ccccc1)C(=O)Nc1ccc(Br)cc12 (stereo partly specified)
active: MCF7 breast 3.19% | HCC-2998 colon -38.6% | MDA-MB-468 breast -42.9%
inactive: T-47D breast 45.8% | BT-549 breast 54% | MDA-MB-435 melanoma 14.2% | SW-620 colon 13.6% | HCT-116 colon 39.6% | KM12 colon 14.3%

Cc1cccc(-c2nc(Nc3ccccc3C(=O)O)c3ccccc3n2)c1
inactive: T-47D breast 26.8% | MDA-MB-435 melanoma 44.6% | SW-620 colon 35.5% | MCF7 breast 24% | HCT-116 colon 22.7% | HCC-2998 colon 27.1% | KM12 colon 30%
active: BT-549 breast -0.675% | MDA-MB-468 breast -15.1%

Cc1ccc(NCC(=O)Nn2c(COc3ccccc3)nc3ccccc3c2=O)cc1
inactive: T-47D breast 82.6% | BT-549 breast 97.6% | MDA-MB-435 melanoma 92.6% | SW-620 colon 95.1% | MCF7 breast 82% | HCT-116 colon 85.1% | HCC-2998 colon 95.7% | KM12 colon 100% | MDA-MB-468 breast 80.1%

O=C(Cn1nc(-c2ccccc2)ccc1=O)NNC(=S)NC1CCCCC1
inactive: T-47D breast 82% | BT-549 breast 111% | MDA-MB-435 melanoma 110% | SW-620 colon 113% | MCF7 breast 99.4% | HCT-116 colon 112% | HCC-2998 colon 114% | KM12 colon 109% | MDA-MB-468 breast 103%

CN1CCN(c2ccc(C(=O)/C=C/c3ccc(C#N)cc3)cc2)CC1
inactive: T-47D breast 87.4% | BT-549 breast 91.1% | MDA-MB-435 melanoma 28.1% | SW-620 colon 35.5% | HCT-116 colon 18% | HCC-2998 colon 47% | KM12 colon 46.8% | MDA-MB-468 breast 26.5%
active: MCF7 breast 6.57%

O=c1[nH][nH]c(Nc2ccccc2)c1N=Nc1ccc(F)cc1
inactive: T-47D breast 36.4% | BT-549 breast 65.3% | MDA-MB-435 melanoma 99.4% | SW-620 colon 109% | MCF7 breast 13.9% | HCT-116 colon 87% | HCC-2998 colon 92.6% | KM12 colon 55.3% | MDA-MB-468 breast 27.8%

O=C(c1ccc(-n2c(=O)[nH]c3ccccc3c2=O)cc1)N1CCOCC1
inactive: T-47D breast 99.7% | BT-549 breast 75.6% | MDA-MB-435 melanoma 102% | SW-620 colon 97.1% | MCF7 breast 101% | HCT-116 colon 99.2% | HCC-2998 colon 116% | KM12 colon 114% | MDA-MB-468 breast 94.7%

CN(CCF)c1ccc(/C=C/C(=O)c2ccc(N)cc2O)cc1
inactive: T-47D breast 50.7% | BT-549 breast 64.1% | MDA-MB-435 melanoma 81.8% | SW-620 colon 90.3% | MCF7 breast 71.1% | HCT-116 colon 73% | HCC-2998 colon 88.5% | KM12 colon 44.4% | MDA-MB-468 breast 51.4%

CCOC(=O)C1=C(N)N(c2ccc(Cl)cc2)C2=C(C(=O)CC(C)(C)C2)C1c1ccc(N2CCOCC2)cc1 (stereo unspecified)
inactive: T-47D breast 90.8% | BT-549 breast 23.8% | MDA-MB-435 melanoma 101% | SW-620 colon 107% | MCF7 breast 93.2% | HCT-116 colon 99.2% | HCC-2998 colon 103% | KM12 colon 107% | MDA-MB-468 breast 84.2%

O=C(CSc1nnc(-c2ccc3nc(-c4ccccc4)[nH]c3c2)o1)Nc1ccc(Br)cc1
inactive: T-47D breast 62.8% | BT-549 breast 95.9% | MDA-MB-435 melanoma 63.4% | MCF7 breast 28.4% | HCT-116 colon 19.1% | HCC-2998 colon 90.2% | KM12 colon 53.9% | MDA-MB-468 breast 83.2%
active: SW-620 colon 2.94%

Nc1nc(-c2ccccc2)cs1
inactive: T-47D breast 16.3% | BT-549 breast 31.1% | MDA-MB-435 melanoma 67.9% | SW-620 colon 70.5% | MCF7 breast 39.7% | HCT-116 colon 50.7% | HCC-2998 colon 74.6% | KM12 colon 43.1% | MDA-MB-468 breast 55.1% and 115%

C#CCNC(=O)[C@]12CCC(C)(C)C[C@H]1C1=CC[C@@H]3[C@@](C)(CCC#N)[C@H](C(=C)C)CC[C@@]3(C)[C@]1(C)CC2
inactive: T-47D breast 28% | BT-549 breast 75.6% | MDA-MB-435 melanoma 72.2% | SW-620 colon 74.1% | MCF7 breast 34% | HCT-116 colon 27.2% | HCC-2998 colon 75.4% | MDA-MB-468 breast 34.7%
